mIDH1 inhibitor – inhibitors of human mutant IDH1 R132H; IDH1-R132H enzyme, NADPH consumption, diaphorase/resazurin fluorescence; Potency, µM (top dose mostly 76.6 µM), without a hit: at the highest dose activity change, negative = inhibition, hits mostly inhibitors; 0.093% of 390,000 active; further: potency means the concentration at half of the fitted maximal effect; on the % scale 0 is the no-effect control and ±100 the full control effect; nearly all actives have a fitted effect of over 65% in size
Target sequence (O75874 whole entry R132H, stated change not applied): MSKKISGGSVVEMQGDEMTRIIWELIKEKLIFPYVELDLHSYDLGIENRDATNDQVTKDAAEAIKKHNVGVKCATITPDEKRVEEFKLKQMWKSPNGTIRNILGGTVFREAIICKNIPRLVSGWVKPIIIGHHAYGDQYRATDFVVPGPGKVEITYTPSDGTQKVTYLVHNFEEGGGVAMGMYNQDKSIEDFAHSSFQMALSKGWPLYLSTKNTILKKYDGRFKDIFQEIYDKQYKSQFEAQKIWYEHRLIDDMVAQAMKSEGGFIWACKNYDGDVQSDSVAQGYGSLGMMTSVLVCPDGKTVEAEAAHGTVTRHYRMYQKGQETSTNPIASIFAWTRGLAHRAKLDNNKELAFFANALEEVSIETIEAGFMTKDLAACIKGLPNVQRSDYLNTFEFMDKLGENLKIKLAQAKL
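IDH1-R132H (0.5 ug/mL dispensed) in pH 7.5 Tris buffer was preincubated 30 min with compound, then given a substrate mix of 0.016 mM NADPH and 2 mM alpha-KG for 80 min at room temperature; remaining NADPH was read by diaphorase/resazurin fluorescence.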
Nrf2 block – Nrf2 pathway inhibition. A549 ARE-Fluc reporter, luciferase luminescence, 18-24 h. Potency, µM (highest dose often 46 µM), inactives show top-dose activity change, negative = inhibition, hits mostly inhibitors. 2.1% of 360,000 active. AID 504444; further: potency means the concentration at half of the fitted maximal effect; on the % scale 0 is the no-effect control and ±100 the full control effect; nearly all actives have a fitted effect of over 60% in size
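A549 ARE_Fluc cells (5000/well, 5% FBS OPTI-MEM) pre-incubated 2 h, then treated with compounds 18-24 h at 37C/5% CO2 in concentration-response. CellTiter-Fluor viability read first; BugLite luciferase luminescence after 15 min at room temperature gives Nrf2 activity.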
12-LOX inh – blocks human arachidonate 12S-lipoxygenase | P18054 | purified 12hLO, xylenol orange hydroperoxide absorbance | Potency, µM (titrated, usually from 108 µM), for inactives: at the top dose activity change, negative = inhibition, actives largely listed as inhibitors | 1.1% of 580,000 active; further: potency means the concentration at half of the fitted maximal effect; on the % scale 0 is the no-effect control and ±100 the full control effect
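Hydroperoxide product was detected by ferrous iron/xylenol orange as the 573 to 405 nm absorbance ratio. Arachidonic acid at 40 uM (final) was turned over for 30 min at room temperature by 150 nM human 12hLO, pH 7.0 Hepes buffer, after 15 min compound preincubation.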
Nrf2 ARE act – activators of Nrf2 (ARE) signaling; AREc32 ARE-luciferase reporter (MCF7-derived line), luminescence, 24 h; Potency, µM (top dose mostly 46.1 µM), without a hit: top-dose activation, actives largely listed as activators; 0.31% of 410,000 active; AID 624171; further: potency means the concentration at half of the fitted maximal effect; % of control where 0% means no effect; nearly all actives have a fitted effect of over 65% in size
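ARE activation measured as luciferase luminescence (Steady-Glo, 30 min RT) in AREc32_Fluc cells after 24 hr compound exposure at 37 deg C, 5% CO2; cells seeded overnight at 1000/well in OPTI-MEM, 5% FBS.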
A549 viability – counter-screen for Nrf2 inhibitors: cytotoxicity in A549 cells | Potency, µM (top dose mostly 46 µM), for the others: top-dose activity change, negative = cytotoxicity, hits mostly inhibitors | 0.16% of 390,000 active | A549 ARE-Fluc cells, CellTiter-Fluor viability, 18-24 h; further: potency means the concentration at half of the fitted maximal effect; on the % scale 0 is the no-effect control and ±100 the full control effect
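A549 ARE-Fluc cells in 5% FBS OPTI-MEM, 5000 cells/well, rested 2 h then exposed to compounds in concentration-response for 18-24 h at 37 °C. Viability by CellTiter-Fluor fluorescence (Ex 405/Em 525) after 30 min; luciferase luminescence (BugLite, 15 min, RT) read afterwards.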
LDHA inh – LDHA (human) enzyme inhibition; P00338; purified LDHA, NADH/diaphorase-resazurin fluorescence; active compounds read low; activity change, % (values are at about 110 or 230 µM); 0.15% of 480,000 active; AID 1347041; in the data active means activity change below about -30%; inconclusive means mostly about -25% to -30%;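 further: plate controls were DMSO wells for no effect and wells without enzyme for full effect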
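Human LDH5 (2 nM) was incubated with 0.06 mM NADH and 0.2 mM pyruvate for 5 min at room temperature in Tris pH 7.4. Remaining NADH was coupled through diaphorase/resazurin, and resorufin fluorescence was read at 0 and 20 min.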
Active calls of the source: *; u = inconclusive; x = not tested or not shown; ! = a repeat was not active; [ ] = another dose, or the depositor's remark. The list is not random: actives were taken first. Their share in the collection is about 2.7%. Unless noted, the call rests on the fitted dose curve; in most records, active means well fitted curve in the direction sought with a large enough effect; inconclusive means small, poorly fitted or top-dose-only effect, or another doubt; inactive means no such curve, though single readings can be large; an effect the other way counts as inactive or inconclusive.

SMILES	mIDH1 inhibitor	Nrf2 block	12-LOX inh	Nrf2 ARE act	A549 viability	LDHA inh
CC[C@H]1CN2CC[C@H]1C[C@@H]2CNC(=O)Nc1ccc(Br)cc1	x	x	38%[176 µM]	x	x	x
O=C(NC[C@H]1C[C@@H]2CCN1C[C@@H]2CN1CCC(Cc2ccccc2)CC1)c1ccc(C(F)(F)F)cc1	x	x	12%	x	x	x
COC(=O)c1ccc(CSc2nc3c(cnn3-c3ccc(C)cc3)c(=O)[nH]2)o1	1%	23µM*	-2%	0%	-1%	-2
COc1ccc(C(=O)NCCn2cc(SCc3ccc(C(F)(F)F)cc3)c3ccccc32)cc1OC	-12%	18µM*	u	0%	-20%	9
COc1ccc(N2CCN(c3ncnc4c3nc3n4CCCCC3)CC2)cc1	0%	16µM*	-17%	2%	-22%	-8
Cc1ccc(CNCCc2c[nH]c3ccccc23)c(C)c1	x	x	13µM*	x	x	-11
N#Cc1cncc(N2CC3CCC(C2)N3CC(F)(F)F)c1	x	x	3%[12.5 µM]	x	x	x
CC(C)N1C(=O)CC2(CC[N+](C)(CCOC(=O)C(O)(c3ccccc3)c3ccccc3)CC2)C1=O (stereo not given)	5%	22%	35µM*	0%	10%	-34*
CSc1cccc(NC(=O)NC[C@H]2C[C@@H]3CCN2C[C@@H]3CN(C)Cc2ccccc2)c1	x	x	17%	x	x	x
O=S(=O)(NC[C@H]1C[C@@H]2CCN1C[C@@H]2CN1CCOCC1)c1cccs1	x	x	-12%[176 µM]	x	x	x
Oc1cccc2cccnc12	x	-8%	9.3µM*!	x	-9%	10
O=C(C1CC1)N1[C@H]2CC[C@@H]1c1cnc(-c3ccc(F)cc3)nc1C2	x	x	10%	x	x	x
CC(=O)N1CCc2cc(S(=O)(=O)N3CCN(c4ccc(C)cc4)C(C)C3)ccc21 (stereo not given)	-11%	16µM*	-1%	-1%	-17%	-10
C=CCN1C(=O)/C(=C\c2ccc(N3CCOCC3)o2)C(=O)NC1=S	3%	21%	u	2%	-12%	-3
Cc1ccc(-n2nnnc2C2(NC3CCCCC3)CCCCC2)cc1	x	x	16%	x	x	-5
Cc1noc(C(C)N2CCN(C(=O)Cc3ccccc3Cl)CC2)n1 (stereo not given)	x	x	-14%	x	x	1
CC[N+]12CCC(CC1)C(=C(c1ccccc1)c1ccccc1)C2	1%	13%	-17%	0%	5%	-3
COc1cc(NC(=O)OC[C@H]2C[C@@H]3CCN2C[C@@H]3c2cc(-c3ccc(N(C)C)cc3)nc(C)n2)cc(OC)c1	x	x	45µM*	x	x	x
COC(=O)C1=C(c2cccc(OCc3ccccc3)c2)C[C@@H]2CC[C@H]1N2C(=O)NCc1ccccc1OC	3%	21µM*	0%	3%	u	-1
Cc1ccc(C)c(N2CCN(c3ncnc4onc(C)c34)CC2)c1	5%	13µM*	-12%	-1%	-17%	1
CC(C)c1oc(=O)cc2c1[C@@H](O)[C@H]1OC(=O)[C@@]3(C)CC[C@@H](O)[C@@]2(C)C13 (stereo not given in full)	-8%	18µM*	3%	-3%	u	1
CN1C(=O)[C@H]2CN(Cc3ccc(Br)s3)C[C@H]2C1=O	x	x	39%	x	x	x
C[C@@H]1CC2C3CC=C4C[C@@H](O)CC[C@]4(C)C3CC[C@]2(C)[C@H]1O (stereo not given in full)	-4%	-1%	-13%	3%	-4%	2
C[N+]12CCC(CC1)C(=C(c1ccccc1)c1ccccc1)C2	-1%	7%	35µM*	-1%	-1%	u
Cc1ccc(C)c(CN2C(=O)c3ccccc3S(=O)(=O)c3ccc(C(=O)N4CCCCCC4)cc32)c1	x	21µM*	-9%	5%	-28%	-13
COc1cc([N+](=O)[O-])c2nc(C)ccc2c1[N+](=O)[O-]	9%	-7%	-6%	18µM*	-8%	10
Cc1nc2c(=O)n(C)c(=O)nc-2n(C)n1	21%	2.3µM*	0%	-3%	1.6µM*	48

Bioassay records from PubChem BioAssay.
